Experimental findings from PubChem BioAssay (NCI) are described below.

The structures appear in SMILES notation. The panel holds about 79,000 compounds, 15% with a hit somewhere; the sample as a whole holds those more often. Calls of active or inactive are those of the source. No stated cut-off is given here; in the data, active means growth inhibition above about 70%; inactive means the rest.

This experiment can be described thus: NCI Yeast Anticancer Drug Screen. Data for the rad50 strain (AID 155).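 Further: 0% = growth of vehicle-only cultures of the same strain.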 To be noted: S. cerevisiae rad50 strain growth inhibition; at 11.0 µM; active compounds read high. The gist of the method:
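A DNA repair-deficient yeast mutant serves as the test organism; compound-induced growth inhibition is calculated against vehicle-treated cells.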
As to `O=[N+]([O-])c1cc[n+]([O-])cc1`, the growth inhibition is -1% (inactive).
Under `CC1(C)CC(=O)C(/C=N/c2nc(-c3ccccc3)cs2)=C(O)C1` stands -4% (inactive).
In the case of `Nc1nc(N)c2nc(CNc3ccc(C(=O)NC(CCC(=O)O)C(=O)O)cc3F)cnc2n1` (stereo unspecified) it was 30% (inactive); in that of `COC(=O)CC1(O)C(/C=C/c2ccccc2)C(C(=O)OC)C(=O)C(C(=O)OC)C1C(=O)OC` (stereo unspecified), 2% (inactive); in that of `CC(C)(C)c1ccc(NS(=O)(=O)c2ccc(N)cc2)cc1`, 14% (inactive).
In the case of `CCN(CC)CCNc1ccc([N+](=O)[O-])c2nc3ccccc3c(N)c12` it was 15% (inactive); in that of `CCCCN(CCCC)C(=O)/C=C/c1ccccc1`, -10% (inactive); in that of `O=c1[nH]c(-c2ccccc2)nc2c1sc1nc3ccccc3n12`, -8% (inactive).
As to `O=[N+]([O-])c1ccc2c(c1)/C(=N/N=C1c3ccccc3Cc3ccccc31)c1cc([N+](=O)[O-])cc([N+](=O)[O-])c1-2`, the growth inhibition was 96% (active).
In the case of `CC(C)C(C)/C=C\C(C)C1CCC2C3=CC=C4CC(O)CCC4(C)C3CCC21C` (stereo unspecified) it was -3% (inactive); in that of `O=C1Nc2ccc(Br)cc2C1=Nc1ccc2c(c1)OCO2`, -27% (inactive).
In the case of `CCCCOCn1c(=O)[nH]c(=O)c2cc(Br)ccc21` it was -10% (inactive).
In the case of `Cc1ccc(S/C(=C\C(=O)O)c2ccccc2)cc1` it was 13% (inactive); in that of `O=[N+]([O-])/C=C/c1cc(Cl)c(/C=C/[N+](=O)[O-])cc1Cl`, 81% (active).
`Cc1cc(S(=O)(=O)Nc2nnc3cnc4ccccc4n23)c(S)cc1Cl`: the growth inhibition was 2% (inactive).
Under `O=C(/C=C/c1cc(Cl)cc(Cl)c1O)c1cccc(O)c1` stands 67% (inactive).
